Reference: PubChem BioAssay (NCI)
The panel holds about 83,000 compounds, 20% with a hit somewhere; the sample as a whole holds those more often.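 Testing used 96-well plates and a 48-hour single-concentration exposure. Example: -40 means 40% of the starting cells died.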 Calls of active or inactive are those of the source. Rule for the calls: active = growth percent below 10; inactive = the rest.

The compounds below were run on HL-60(TB) leukemia (assay: NCI-60 one-dose screen, 48 h (100 = growth as untreated, 0 = no growth, -100 = all killed)). Details: 10 µM unless noted.

SMILES	growth
CC(C)C(C)(C)C(=O)C(C)(C)C(C)(C)C	135% (inactive)
Cc1cnc(N)nc1OCCNC(=O)c1cccc(-c2ccc(S(=O)(=O)Nc3ccc4c(c3)N(C(=O)C3CC3)CCC4)cc2)c1	43.3% (inactive)
COc1ccc2nc3ccccc3c(NCCNCCO)c2c1	6.15% (active)
COc1ccc(-c2c(N)n[nH]c2-c2cc(OC)c3c(c2)OCCO3)cc1	47.1% (inactive)
CC(=O)N1c2ccccc2NC2=C(C(=O)N(C)C2(C)C)C1C (stereo not given)	7.5% (active)
OB1OCc2cc(/C=C/c3cccc(C(F)(F)F)c3)ccc21	-6.49% (active)
C=C[C@@H]1C[C@@H]2Cc3cc(Cl)ccc3N1O2	13.8% (inactive)
O=S(=O)(c1ccc(NC(=S)NC23CC4CC(CC(C4)C2)C3)cc1)N1CCCCC1	-29.2% (active)
COc1cc(C(=O)n2nc(-c3cc(OC)c(OC)c(OC)c3)nc2N)cc(OC)c1OC	67.7% (inactive)
COc1ccc(-c2coc3c(CO)c(O)ccc3c2=O)cc1	-24.9% (active)
N#Cc1c(-c2ccc(Cl)cc2)cc(-c2cc3ccccc3o2)nc1SCC(=O)c1ccc(Cl)cc1	123% (inactive)
Nc1c(C(=O)Nc2ccncc2)sc2nc3c(cc12)C(O)CCC3 (stereo not given)	95.4% (inactive)
COc1ccc(S(=O)(=O)N2CCCCCC2)cc1NC(=O)c1[nH]c(C)c2c1CCCCC2=O	7.56% (active)
COc1c(CNC(=O)CCl)cc2[nH]c(C)cc2c1CNC(=O)CCl	39.4% (inactive)
Clc1ccc2nc(Cl)c3ccccc3c2c1	92.3% (inactive)
